This passage reports Potency, activation and activity change, negative = inhibition results from PubChem BioAssay (NCATS).

Unmarked numbers belong to inactive results. Results filed as inconclusive are left out. Activity calls are given as the source filed them. Unless noted, calls follow the shape of the dose curve; as a rule, active = well fitted curve in the direction sought with a large enough effect; inconclusive = small, poorly fitted or top-dose-only effect, or another doubt; inactive = no such curve, though single readings can be large; an effect the other way counts as inactive or inconclusive.

In assay [1] the target is Rap guanine nucleotide exchange factor 3 (Homo sapiens) (UniProt O95398). Put plainly: Confirmatory qHTS for antagonist of cAMP-regulated guanine nucleotide exchange factor 3 (EPAC1) (AID 1645880). Also: nearly all actives have a fitted effect of over 55% in size. Also: potency is read from the fitted curve at half-maximal effect.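 As to activity, negative = inhibition: plate controls were DMSO only for no effect and full effect of the ATA control for full effect.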 The settings on record: EPAC1 Rap1B-BODIPY-GDP exchange, fluorescence; activity, negative = inhibition: at 115 µM (top of the series). A digest of the protocol: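 Released BODIPY-GDP fluoresces less than Rap1-bound BODIPY-GDP; the signal is followed at 480/540 nm at 5-min intervals over 30 min, after 5 min at room temperature. Reactions contain 100 nM EPAC1, 250 nM RAP1B-BODIPY-GDP and 50 uM GDP; results are normalized to ATA and DMSO.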
On the technique in general: qHTS replaces the single test concentration by a dilution series.

The target in assay [2] is Rap guanine nucleotide exchange factor 4 (Homo sapiens) (UniProt Q8WZA2). Put plainly: Confirmatory qHTS for agonist of cAMP-regulated guanine nucleotide exchange factor 4 (EPAC2) (AID 1645884).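 Also: nucleotide exchange releases bodipy-GDP from Rap1 and this lowers its fluorescence; nearly all actives have a fitted effect of over 65% in size.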 Also: potency is read from the fitted curve at half-maximal effect. As to activation: % is scaled to controls: 0 for no effect and ±100 for the full control effect.
The target is the same in assay [3]. Put plainly: Confirmatory qHTS for antagonist of cAMP-regulated guanine nucleotide exchange factor 4 (EPAC2) (AID 1645885). Also: nearly all actives have a fitted effect of over 25% in size. Also: potency is read from the fitted curve at half-maximal effect. As to activity change, negative = inhibition: % is scaled to controls: 0 for no effect and ±100 for the full control effect.
Assay [4] addresses Rap guanine nucleotide exchange factor 3 (Homo sapiens) (UniProt O95398). Put plainly: Counterscreen qHTS for antagonist of cAMP-regulated guanine nucleotide exchange factor 3 (EPAC1) (AID 1645888). Also: % of control where 0% means no effect. A digest of the protocol: (§1)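 Rap1B–BODIPY-GDP (250 nM) with 50 uM GDP; compounds pin-transferred to 9.74 nM–152 uM final (activator) or from 7.32 nM upwards (inhibitor). Fluorescence Ex/Em 480/540 nm read at 5 and 30 min, then after adding cAMP or buffer, at room temperature.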
For orientation: Counterscreens check selectivity or assay interference.

Assay [5] has the same target. Put plainly: Counterscreen qHTS for agonist of cAMP-regulated guanine nucleotide exchange factor 3 (EPAC1) (AID 1645889). Also: nearly all actives have a fitted effect of over 40% in size. Also: potency is read from the fitted curve at half-maximal effect. As to activation: % of control where 0% means no effect. A digest of the protocol:
as §1

Assay [6] in a line: AP1 Signaling Pathway (AID 357; active = well fitted curve in either direction with a large enough effect, not every such curve was filed as active; also: % is scaled to controls: 0 for no effect and ±100 for the full control effect). To be noted: ME-180 AP-1-bla reporter, EGF-induced, beta-lactamase ratio, 5 h; at 7.69 µM (top of the series) unless noted. The method, boiled down: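 Cells are seeded overnight, exposed to compound titrations and an EC50 level of EGF for 5 hours at 37 °C, then loaded with CCF4 dye for 2.5 hours. Beta-lactamase activity under the AP-1 element is read as a blue/green ratio.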

Assay [7] has as its target Glucocorticoid receptor (Homo sapiens) (UniProt P04150). Put plainly: GR-GFP Redistribution (AID 450;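 active = compounds whose dose series gives a full or clear partial fitted curve of increased nuclear translocation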; also: potency is read from the fitted curve at half-maximal effect). The settings on record: U2OS GR-GFP nuclear translocation, laser cytometry, 2 h.
Assay [8] can be described thus: qHTS Assay for Identification of Small Molecule Agonists for Hypoxia Response Element Signaling Pathway (AID 914; active = well fitted activation curve with a large enough effect in the signal ratio, with a control signal flat, not every such curve was filed as active; the % refers to the signal ratio; also: potency is read from the fitted curve at half-maximal effect). The settings on record: ME-180 (cervical carcinoma) HRE-bla reporter, beta-lactamase ratio, CoCl2, 17 h; activation: active compounds read high. The method, boiled down:
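HRE-bla ME-180 cells with beta-lactamase reporter under hypoxia response element, compounds with EC50 CoCl2 for 17 hours at 37 C. CCF4 substrate, 460nm/530nm emission ratio gave %Activity; AC50 from titration series.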

Chain of Rap guanine nucleotide exchange factor 4 (Homo sapiens) (Q8WZA2 whole entry, looked up): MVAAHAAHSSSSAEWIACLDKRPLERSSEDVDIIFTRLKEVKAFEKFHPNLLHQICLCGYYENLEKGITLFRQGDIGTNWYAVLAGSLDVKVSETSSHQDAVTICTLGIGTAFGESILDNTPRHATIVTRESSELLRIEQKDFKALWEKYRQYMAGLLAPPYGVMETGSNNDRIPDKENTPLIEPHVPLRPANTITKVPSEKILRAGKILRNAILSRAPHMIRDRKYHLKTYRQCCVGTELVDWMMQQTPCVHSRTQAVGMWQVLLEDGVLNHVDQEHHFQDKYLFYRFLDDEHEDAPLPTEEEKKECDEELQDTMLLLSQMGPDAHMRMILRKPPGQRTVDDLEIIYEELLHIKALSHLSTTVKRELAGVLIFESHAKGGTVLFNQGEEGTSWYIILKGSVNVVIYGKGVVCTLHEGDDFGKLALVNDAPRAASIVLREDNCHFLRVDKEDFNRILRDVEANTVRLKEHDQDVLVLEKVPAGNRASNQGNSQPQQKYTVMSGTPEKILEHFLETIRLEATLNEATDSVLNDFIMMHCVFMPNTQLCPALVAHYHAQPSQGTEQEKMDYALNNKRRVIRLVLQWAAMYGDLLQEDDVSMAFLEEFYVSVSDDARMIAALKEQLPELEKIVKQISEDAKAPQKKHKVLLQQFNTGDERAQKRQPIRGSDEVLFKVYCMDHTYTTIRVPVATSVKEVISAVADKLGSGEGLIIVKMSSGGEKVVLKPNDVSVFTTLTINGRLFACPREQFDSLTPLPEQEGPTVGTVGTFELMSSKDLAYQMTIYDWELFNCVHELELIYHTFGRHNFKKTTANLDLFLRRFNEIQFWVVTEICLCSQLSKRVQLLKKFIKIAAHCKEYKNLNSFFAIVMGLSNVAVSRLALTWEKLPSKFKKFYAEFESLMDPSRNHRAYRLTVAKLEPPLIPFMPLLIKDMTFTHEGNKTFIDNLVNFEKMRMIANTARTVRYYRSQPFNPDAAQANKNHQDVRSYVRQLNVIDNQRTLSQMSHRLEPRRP
Chain of Rap guanine nucleotide exchange factor 3 (Homo sapiens) (O95398 whole entry, looked up): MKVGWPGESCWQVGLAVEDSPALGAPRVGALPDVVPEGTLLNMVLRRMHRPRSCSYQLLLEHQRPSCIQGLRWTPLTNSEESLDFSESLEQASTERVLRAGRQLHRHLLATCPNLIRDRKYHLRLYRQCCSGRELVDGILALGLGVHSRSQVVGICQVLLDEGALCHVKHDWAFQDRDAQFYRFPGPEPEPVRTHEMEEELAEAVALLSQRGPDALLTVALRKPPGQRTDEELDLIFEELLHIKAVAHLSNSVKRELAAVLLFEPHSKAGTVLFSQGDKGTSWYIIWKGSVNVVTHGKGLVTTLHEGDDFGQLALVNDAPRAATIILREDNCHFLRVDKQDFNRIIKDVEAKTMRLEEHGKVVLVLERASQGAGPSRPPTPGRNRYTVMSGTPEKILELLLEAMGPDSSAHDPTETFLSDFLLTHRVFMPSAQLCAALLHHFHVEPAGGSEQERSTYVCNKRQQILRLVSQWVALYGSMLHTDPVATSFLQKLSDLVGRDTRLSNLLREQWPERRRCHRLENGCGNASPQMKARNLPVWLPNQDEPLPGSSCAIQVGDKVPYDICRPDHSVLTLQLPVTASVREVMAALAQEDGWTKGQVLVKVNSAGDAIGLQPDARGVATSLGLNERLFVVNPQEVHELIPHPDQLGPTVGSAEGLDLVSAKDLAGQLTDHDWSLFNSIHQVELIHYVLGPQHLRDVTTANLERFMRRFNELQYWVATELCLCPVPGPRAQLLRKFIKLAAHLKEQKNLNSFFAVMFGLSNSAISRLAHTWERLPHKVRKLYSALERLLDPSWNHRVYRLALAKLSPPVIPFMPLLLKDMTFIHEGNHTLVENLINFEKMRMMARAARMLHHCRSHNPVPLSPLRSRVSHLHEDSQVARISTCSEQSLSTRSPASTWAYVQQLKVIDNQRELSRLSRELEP
Chain of Glucocorticoid receptor (Homo sapiens) (P04150 whole entry, looked up): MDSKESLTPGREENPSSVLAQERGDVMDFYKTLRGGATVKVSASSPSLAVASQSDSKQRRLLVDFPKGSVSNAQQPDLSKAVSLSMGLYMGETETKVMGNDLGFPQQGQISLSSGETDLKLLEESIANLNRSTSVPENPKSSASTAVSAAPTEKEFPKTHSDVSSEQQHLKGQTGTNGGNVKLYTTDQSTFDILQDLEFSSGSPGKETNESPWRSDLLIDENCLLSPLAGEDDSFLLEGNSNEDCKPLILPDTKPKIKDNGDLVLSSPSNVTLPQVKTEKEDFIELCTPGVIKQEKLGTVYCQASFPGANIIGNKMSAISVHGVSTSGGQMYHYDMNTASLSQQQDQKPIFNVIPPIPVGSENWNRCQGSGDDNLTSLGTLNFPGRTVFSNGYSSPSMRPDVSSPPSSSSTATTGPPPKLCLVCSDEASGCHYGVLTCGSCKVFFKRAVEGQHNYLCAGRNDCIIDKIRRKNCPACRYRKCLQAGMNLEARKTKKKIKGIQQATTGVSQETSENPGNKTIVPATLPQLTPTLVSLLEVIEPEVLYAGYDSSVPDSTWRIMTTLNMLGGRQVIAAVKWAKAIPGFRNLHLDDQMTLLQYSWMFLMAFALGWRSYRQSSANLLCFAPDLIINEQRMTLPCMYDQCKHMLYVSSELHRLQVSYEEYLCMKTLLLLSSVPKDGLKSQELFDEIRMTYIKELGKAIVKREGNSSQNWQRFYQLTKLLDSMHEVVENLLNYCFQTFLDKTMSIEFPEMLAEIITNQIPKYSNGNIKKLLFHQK

Take `CN(C)c1ccc(/C=C2\SC(=S)N(Nc3ncc(C(F)(F)F)cc3Cl)C2=O)cc1`: the Potency entry in assay [1] and in assay [4] was “inactive” in each case. The Potency in assay [2] was 112 µM (active); in assay [3] it was 16.9 µM (active); in assay [5] it was 17.8 µM (active).

For the compound `O=C(Cn1c(=O)n(-c2ccccc2)c(=O)c2c3c(sc21)CCC3)c1ccc(Br)cc1`, the Potency entry in assay [1], in assay [2], in assay [3], in assay [4] and in assay [5] was “inactive” each time.

Turning to `CN1/C(=C/C=C(C#N)C#N)C(C)(C)c2ccccc21`, the Potency entry in assay [1] and in assay [3] was “inactive” in each case. Moreover, the activation in assay [2] was -11.9% [at 17.1 µM, percent relative to cAMP agonist control]; in assay [5] it was -347% [at 30.8 µM]. In addition, the activity change, negative = inhibition in assay [4] is 214% [at 30.8 µM].

With `COC(=O)c1c(SC)nc2ccccc2c1OCc1ccc(C)cc1C`, the Potency result in assay [1], in assay [2], in assay [3], in assay [4] and in assay [5] was “inactive” each time.

For the compound `COc1ccc(N=Cc2c(O)n(-c3cccc(C)n3)c(=O)c3ccccc23)c(OC)c1`, the Potency result in assay [1] and in assay [3] was “inactive” each time. Moreover, the activation in assay [2] was -25.1% [at 17.1 µM, percent relative to cAMP agonist control]; in assay [5], 19.8% [at 30.8 µM]. Also, in assay [4], the activity change, negative = inhibition is 31% [at 30.8 µM].

As to `N#CC(Sc1ccccn1)c1ccc(Cl)cc1Cl` (stereo not drawn), the Potency entry in assay [1], in assay [2], in assay [3], in assay [4] and in assay [5] was “inactive” throughout.

Consider `N#CC1=C(N)OC2=C(CC/C2=C\c2ccccc2)C1c1ccccc1` (stereo not drawn), for which the Potency entry in assay [1], in assay [3], in assay [4] and in assay [5] was “inactive” each time. Further, the Potency in assay [2] was 112 µM (active).

On to `O=c1oc2cc(O)ccc2cc1-c1nc2c(s1)CCc1ccccc1-2`, for which the Potency result in assay [1], in assay [3], in assay [4] and in assay [5] was “inactive” in each case. In addition, the Potency in assay [2] is 100 µM (active).

For `O=c1oc2ccc(Cl)cc2nc1/C=C(\O)c1cccs1`, the Potency entry in assay [1] and in assay [3] was “inactive” in each case. Besides, the activation in assay [2] is 14.5% [at 17.1 µM, percent relative to cAMP agonist control]; in assay [5] it was 11.4% [at 30.8 µM]. Further, the activity change, negative = inhibition in assay [4] is 7.64% [at 30.8 µM].

In the case of `COC(=O)c1cc(NC(=O)c2ccccc2)c(=O)oc1C/C=N\OCc1ccc(Cl)cc1Cl`, the Potency entry in assay [1] and in assay [3] was “inactive” in each case. Further, the activation in assay [2] was -1.43% [at 17.1 µM, percent relative to cAMP agonist control]; in assay [5] it was 26% [at 30.8 µM]. Further, the activity change, negative = inhibition in assay [4] is -10.8% [at 30.8 µM].

Regarding `Cc1ccc2[nH]cc(/C=C/c3cc[n+](C)cc3)c2c1`, the Potency entry in assay [1], in assay [3] and in assay [4] was “inactive” each time. The Potency is 112 µM (active) in assay [2] and 56.2 µM (active) in assay [5].

Take `CCN(CC)c1ccc2cc(-c3nc(-c4ccccc4)no3)c(=O)oc2c1`: the Potency result in assay [1] and in assay [4] was “inactive” in each case. The figures for the Potency in assay [2], in assay [3] and in assay [5] were 31.6 µM (active), 6.01 µM (active) and 56.2 µM (active), respectively.

For the compound `CCOc1ccccc1NC(=O)CSc1nccn1-c1cccc(C)c1`, the Potency result in assay [1], in assay [2], in assay [3], in assay [4] and in assay [5] was “inactive” throughout.

Consider `CCCN1C(=O)S/C(=C/c2ccc(N3CCOCC3)o2)C1=O`, for which the Potency result in assay [1], in assay [4] and in assay [5] was “inactive” throughout. In addition, the Potency was 112 µM (active) in assay [2] and 67.5 µM (active) in assay [3].

For `O=[N+]([O-])c1ccc(N(c2ccccc2)c2ccccc2)cc1`, the Potency result in assay [1] and in assay [3] was “inactive” in each case. Also, the activation in assay [2] is 3.9% [at 17.1 µM, percent relative to cAMP agonist control]; in assay [5], 15.8% [at 30.8 µM]. Further, the activity change, negative = inhibition in assay [4] is -24.8% [at 30.8 µM].

Take `COc1ccc(NC(=O)/C(C#N)=C\c2ccc(OCc3ccc(C(=O)O)cc3)c(OC)c2)cc1`: the Potency in assay [1] was 67.5 µM (active). In addition, the Potency entry in assay [2], in assay [3], in assay [4] and in assay [5] was “inactive” in each case.

Regarding `Cc1ccc(N=Cc2sc(O)c3ccccc23)c(C)c1`, the Potency result in assay [1] and in assay [3] was “inactive” throughout. In addition, the activation is -3.2% [at 17.1 µM, percent relative to cAMP agonist control] in assay [2] and 10.3% [at 30.8 µM] in assay [5]. The activity change, negative = inhibition in assay [4] is -0.317% [at 30.8 µM].

On to `CCN(CC)c1ccc2cc(C(=O)Nc3ccccn3)c(=O)oc2c1`, for which the activity change, negative = inhibition in assay [6] was 7.12% [at 17.2 µM]. Also, the Potency in assay [7] is above 20.6 µM; in assay [8] it was 3.98 µM (active); in assay [2], 100 µM (active). Besides, the Potency entry in assay [1], in assay [3], in assay [4] and in assay [5] was “inactive” throughout.

As to `NC(=O)c1c(NC(=O)c2ccccc2)sc2c1CCN(Cc1ccccc1)C2`, the Potency entry in assay [1] and in assay [4] was “inactive” throughout. Moreover, the Potency in assay [2] was 112 µM (active); in assay [3], 84.9 µM (active); in assay [5], 39.8 µM (active).

As for `CC(C)n1cc(/C=C/c2cc[n+](C)cc2)c2ccccc21`, the Potency entry in assay [1], in assay [3] and in assay [4] was “inactive” each time. Besides, the values for the Potency in assay [2] and in assay [5] were 112 µM (active) and 56.2 µM (active), respectively.

Regarding `Cc1ccc2c(c1C)OC(=O)CC2c1ccccc1` (stereo not drawn), the Potency result in assay [1], in assay [2], in assay [3], in assay [4] and in assay [5] was “inactive” each time.

In the case of `COc1ccc(NC2c3ccccc3C(=O)N2c2ccccn2)cc1Cl` (stereo not drawn), the Potency result in assay [1], in assay [2], in assay [3], in assay [4] and in assay [5] was “inactive” in each case.
